{"source": "PubChem BioAssay (Tox21)", "note": "Values without a mark were called inactive. Activity calls are given as the source filed them. Unless noted, calls follow the shape of the full dose curve. % is scaled to controls: 0 for no effect and ±100 for the full control effect."}
{"biological_target": "KiSS-1 receptor (Homo sapiens) (UniProt Q969F8)", "sequence (Q969F8 whole entry, looked up)": "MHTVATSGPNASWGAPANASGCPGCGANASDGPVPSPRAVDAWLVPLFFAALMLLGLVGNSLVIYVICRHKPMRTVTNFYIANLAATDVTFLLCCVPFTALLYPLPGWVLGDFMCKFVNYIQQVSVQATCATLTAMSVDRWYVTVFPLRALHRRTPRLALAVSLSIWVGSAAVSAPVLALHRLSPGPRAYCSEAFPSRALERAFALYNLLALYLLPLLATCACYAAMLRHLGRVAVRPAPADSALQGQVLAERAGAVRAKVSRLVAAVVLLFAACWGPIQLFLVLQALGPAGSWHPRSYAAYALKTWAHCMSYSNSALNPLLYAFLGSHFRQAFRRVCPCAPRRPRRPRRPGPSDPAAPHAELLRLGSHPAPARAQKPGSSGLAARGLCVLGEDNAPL", "assay": "Human kisspeptin (KISS1R) small molecule agonists, calcium flux assay in KISS1R-HEK293 cells (AID 1920064; active = well fitted activation curve with a large enough effect in the repeat runs)", "conditions": "KISS1R-HEK293, calcium flux fluorescence, agonist; series mostly up to 76.8 µM; activation: at the top concentration", "method_in_brief": "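HEK293 cells stably expressing human KISS1R were loaded with calcium dye for 1 h at 37 C, then given compound; fluorescence (Ex/Em 480/540) was read kinetically for 3 min. Fifteen concentrations, triplicate.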"}
{"smiles": "Cc1cc(CCC(=O)OCCOCCOCCOC(=O)CCc2cc(C)c(O)c(C(C)(C)C)c2)cc(C(C)(C)C)c1O", "activation": "3.92%"}
{"smiles": "COCCCOc1ccnc(CS(=O)c2nc3ccccc3[nH]2)c1C", "note": "(stereo not drawn)", "Potency": "inactive"}
{"smiles": "CC(C)(c1ccc(O)cc1)c1ccc(O)cc1", "Potency": "inactive"}
{"smiles": "C[Si](C)O[Si](C)(C)O[Si](C)(C)O[Si](C)C", "activation": "-1.12%"}
{"smiles": "C[C@H]1C[C@H](O)c2ccsc2S1(=O)=O", "activation": "-1.09% [at 35.3 µM]"}
{"smiles": "CC1=CCC(C(C)(C)O)CC1", "note": "(stereo not drawn)", "Potency": "inactive"}
{"smiles": "CCC(C)=O", "activation": "-4.62%"}
{"smiles": "N=c1nc(N2CCCCC2)cc(N)n1O", "activation": "0.827% [at 35.3 µM]"}
{"smiles": "CC(C)CCCC(C)N", "note": "(stereo not drawn)", "activation": "2.11% [at 35.3 µM]"}
{"smiles": "COc1ccc2c(c1)CCCC2=O", "activation": "-0.461% [at 35.3 µM]"}
{"smiles": "CC1=CCC(O)(C(C)C)CC1", "note": "(stereo not drawn)", "activation": "-0.803%"}
{"smiles": "CCCCCCCC(=O)[O-].CCCCCCCC(=O)[O-].[Zn+2]", "activation": "0.148% [at 35.3 µM]"}
{"smiles": "Nc1nc(N)c2nc(-c3ccccc3)c(N)nc2n1", "Potency": "inactive"}
{"smiles": "COC(=O)c1ccccc1C(=O)c1ccc(OCCN2CCCCC2)cc1", "activation": "-0.488% [at 35.3 µM]"}
{"smiles": "c1coc(CNc2ncnc3nc[nH]c23)c1", "activation": "-2.7%"}
{"smiles": "CC1=C(O)C(=O)C(C)O1", "note": "(stereo not drawn)", "activation": "-1.76%"}
{"smiles": "Cc1[nH]cnc1-c1ccc(Cl)cc1", "activation": "-1.43% [at 35.3 µM]"}
{"smiles": "C1CCCC1", "activation": "3.91%"}
{"smiles": "CCCC(=O)CC", "activation": "0.525%"}
{"smiles": "Oc1ccc(Cl)cc1Sc1cc(Cl)ccc1O", "Potency": "inactive"}
{"smiles": "CCOCOCC", "activation": "-4.47%"}
{"smiles": "CCCC1O[C@@H]2C[C@H]3[C@@H]4CCC5=CC(=O)C=C[C@]5(C)[C@H]4[C@@H](O)C[C@]3(C)[C@]2(C(=O)CO)O1", "note": "(stereo partly drawn)", "activation": "0.206%"}
{"smiles": "C1C[C@@H]2[C@H]3CC[C@H](C3)[C@@H]2C1", "activation": "0.819%"}
{"smiles": "CC(C)C(=O)c1ccccc1", "activation": "1.08%"}
{"smiles": "Cc1c(C)c2c(c(C)c1O)CCC(C)(COc1ccc(CC3SC(=O)NC3=O)cc1)O2", "note": "(stereo not drawn)", "Potency": "inactive"}
{"smiles": "Cc1nc2ccccc2s1", "activation": "1.02%"}
{"smiles": "COCCOCCOCCOCCOCCO", "activation": "3.01%"}
{"smiles": "O=C(O)c1cc(-c2ccccc2)nc2ccccc12", "Potency": "inactive"}
{"smiles": "COc1cc(C(=S)N2CCOCC2)ccc1O", "activation": "-0.257% [at 35.3 µM]"}
{"smiles": "O=C(O)CCCCCCCCCCCC(=O)O", "Potency": "inactive"}
{"smiles": "O=S(=O)(O)c1cccc2ccccc12", "activation": "2.97%"}
{"smiles": "COC(=O)CCCCC(=O)O", "activation": "4.02%"}
{"smiles": "CN(CCOc1ccc(CC2SC(=O)NC2=O)cc1)c1ccccn1", "note": "(stereo not drawn)", "Potency": "inactive"}
{"smiles": "O=C(c1ccc(O)cc1O)c1ccc(O)cc1O", "Potency": "inactive"}
{"smiles": "O=C(CCNNC(=O)c1ccncc1)NCc1ccccc1", "activation": "-1.12% [at 35.3 µM]"}
{"smiles": "O=C(O)c1cc(O)c(O)c(O)c1", "Potency": "inactive"}
{"smiles": "NCCc1ccc(O)c(O)c1", "Potency": "inactive"}
{"smiles": "O=C(O)c1ccc(CO)o1", "activation": "4.21%"}
{"smiles": "O=C(O)CSCC(=O)NC1CCSC1=O", "note": "(stereo not drawn)", "activation": "-1.09% [at 35.3 µM]"}
{"tested_on": "not listed separately", "assay": "G protein-coupled receptor (GPCR) small molecule agonists, calcium flux assay: HEK293 wild type cell line counter screen (AID 1920065)", "conditions": "HEK293 WT calcium flux, fluorescence, agonist mode; series mostly up to 57.6 µM; activation: at the top concentration", "method_in_brief": "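Wild-type HEK293 cells plated 18 h, loaded with calcium dye 1 h at 37 C, then compounds added in agonist mode (ATP as positive control). Kinetic fluorescence Ex/Em 480/540 recorded 3 min at 1 sec intervals; 15 concentrations, triplicate.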"}
{"smiles": "Cc1cc(CCC(=O)OCCOCCOCCOC(=O)CCc2cc(C)c(O)c(C(C)(C)C)c2)cc(C(C)(C)C)c1O", "activation": "0.834%"}
{"smiles": "COCCCOc1ccnc(CS(=O)c2nc3ccccc3[nH]2)c1C", "note": "(stereo not drawn)", "Potency": "inactive"}
{"smiles": "CC(C)(c1ccc(O)cc1)c1ccc(O)cc1", "Potency": "inactive"}
{"smiles": "C[Si](C)O[Si](C)(C)O[Si](C)(C)O[Si](C)C", "activation": "-0.193%"}
{"smiles": "C[C@H]1C[C@H](O)c2ccsc2S1(=O)=O", "activation": "0.0096% [at 26.5 µM]"}
{"smiles": "CC1=CCC(C(C)(C)O)CC1", "note": "(stereo not drawn)", "Potency": "inactive"}
{"smiles": "CCC(C)=O", "activation": "0.59%"}
{"smiles": "N=c1nc(N2CCCCC2)cc(N)n1O", "activation": "0.556% [at 26.5 µM]"}
{"smiles": "CC(C)CCCC(C)N", "note": "(stereo not drawn)", "activation": "3.4% [at 26.5 µM]"}
{"smiles": "COc1ccc2c(c1)CCCC2=O", "activation": "-0.281% [at 26.5 µM]"}
{"smiles": "CC1=CCC(O)(C(C)C)CC1", "note": "(stereo not drawn)", "activation": "-0.138%"}
{"smiles": "CCCCCCCC(=O)[O-].CCCCCCCC(=O)[O-].[Zn+2]", "activation": "-0.0952% [at 26.5 µM]"}
{"smiles": "Nc1nc(N)c2nc(-c3ccccc3)c(N)nc2n1", "Potency": "inactive"}
{"smiles": "COC(=O)c1ccccc1C(=O)c1ccc(OCCN2CCCCC2)cc1", "activation": "0.175% [at 26.5 µM]"}
{"smiles": "c1coc(CNc2ncnc3nc[nH]c23)c1", "activation": "-0.308%"}
{"smiles": "CC1=C(O)C(=O)C(C)O1", "note": "(stereo not drawn)", "activation": "-0.868%"}
{"smiles": "Cc1[nH]cnc1-c1ccc(Cl)cc1", "activation": "-0.348% [at 26.5 µM]"}
{"smiles": "C1CCCC1", "activation": "-0.0738%"}
{"smiles": "CCCC(=O)CC", "activation": "-0.0407%"}
{"smiles": "Oc1ccc(Cl)cc1Sc1cc(Cl)ccc1O", "Potency": "inactive"}
{"smiles": "CCOCOCC", "activation": "0.036%"}
{"smiles": "CCCC1O[C@@H]2C[C@H]3[C@@H]4CCC5=CC(=O)C=C[C@]5(C)[C@H]4[C@@H](O)C[C@]3(C)[C@]2(C(=O)CO)O1", "note": "(stereo partly drawn)", "Potency": "inactive"}
{"smiles": "C1C[C@@H]2[C@H]3CC[C@H](C3)[C@@H]2C1", "activation": "-0.899%"}
{"smiles": "CC(C)C(=O)c1ccccc1", "activation": "0.037%"}
{"smiles": "Cc1c(C)c2c(c(C)c1O)CCC(C)(COc1ccc(CC3SC(=O)NC3=O)cc1)O2", "note": "(stereo not drawn)", "Potency": "inactive"}
{"smiles": "Cc1nc2ccccc2s1", "activation": "-0.123%"}
{"smiles": "COCCOCCOCCOCCOCCO", "activation": "-0.135%"}
{"smiles": "O=C(O)c1cc(-c2ccccc2)nc2ccccc12", "Potency": "inactive"}
{"smiles": "COc1cc(C(=S)N2CCOCC2)ccc1O", "activation": "2.98% [at 26.5 µM]"}
{"smiles": "O=C(O)CCCCCCCCCCCC(=O)O", "Potency": "inactive"}
{"smiles": "O=S(=O)(O)c1cccc2ccccc12", "activation": "0.102%"}
{"smiles": "COC(=O)CCCCC(=O)O", "activation": "0.0069%"}
{"smiles": "CN(CCOc1ccc(CC2SC(=O)NC2=O)cc1)c1ccccn1", "note": "(stereo not drawn)", "Potency": "inactive"}
{"smiles": "O=C(c1ccc(O)cc1O)c1ccc(O)cc1O", "Potency": "inactive"}
{"smiles": "O=C(CCNNC(=O)c1ccncc1)NCc1ccccc1", "activation": "1.33% [at 26.5 µM]"}
{"smiles": "O=C(O)c1cc(O)c(O)c(O)c1", "Potency": "inactive"}
{"smiles": "NCCc1ccc(O)c(O)c1", "Potency": "inactive"}
{"smiles": "O=C(O)c1ccc(CO)o1", "activation": "-0.689%"}
{"smiles": "O=C(O)CSCC(=O)NC1CCSC1=O", "note": "(stereo not drawn)", "activation": "-1.62% [at 26.5 µM]"}
